From PubChem BioAssay AID2132 (NMMLSC, 2009) come the findings set out here.

Broadly, the inhibition is the share of the control response that was lost under treatment.

A short description of this assay: inhibition of 26S proteasome fluorogenic peptide cleavage, counter-screen for 26S proteasome disassembly project, biochemical, fluorogenic peptides, secondary (AID 2132). The settings on record: yeast 26S proteasome, fluorogenic peptide cleavage rate; with Ac-RLR-amc; at 100 µM; hits give high values. Background: The purpose of a counterscreen is to sort out artefacts and off-target activity.

SMILES strings stand for the structures. A number with no mark means an inactive call.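 How the source made its calls: active means inhibition above 20%; inactive means the rest.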 Peptide text beside a SMILES is read from it. * marks the point of attachment. Cbz = O=C(OCc1ccccc1)*

For the molecule `CC(C)C[C@@H](C=O)NC(=O)[C@H](CC(C)C)NC(=O)[C@H](CC(C)C)NC(=O)OCc1ccccc1` (Cbz-Leu-Leu-Leu-aldehyde), the inhibition was 5%.

As for `CC(=O)N1C(=O)C(=C2C=C(C)OC(C)=C2)c2ccccc21`, the inhibition is 20%.
